Screening data from PubChem BioAssay.
KKLEB tox – cytotoxicity in KKLEB CF airway cells, primary screen, cytotoxicity control for CF NF-kB inhibitor project, cell-based, uHTS, fluorescence assay plates. KKLEB CF airway cells viability, ATPlite luminescence, overnight; hits give low values; cells stimulated with P. aeruginosa culture filtrate. activity change (cytotoxicity), % at 5 µM. 360,000 compounds, 0.36% hits. AID 602141, 2011;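 active = corrected activity change at or below -50% at 5 µM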
HIF-2a inh – HIF-2a reporter inhibitors, primary screen, luminescence, 786-0 RCC cells. 786-0 RCC cells HIF-2a reporter, luciferase luminescence, overnight. inhibition, % at 18.8 µM. 360,000 compounds, 0.72% hits. AID 624352, 2012;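 active = inhibition of the luminescence signal of 40% or more relative to plate controls, in a single-dose primary screen at 18.75 µM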
TROY NFkB inh – inhibitors of TROY-driven NF-kB signaling, primary screen, Q293 LMP1-TROYcd cells, NF-kB luciferase, uHTS; 360,000 compounds, 0.98% hits; inhibition, % at 10 µM; Q293 LMP1-TROYcd NF-kB luciferase reporter, 4 h;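 active = compounds whose plate-normalised and pattern-corrected inhibition of the luciferase reporter signal at the single screening dose is 50% or more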
Peg3 promoter – Peg3 promoter-driven luciferase inhibitors, primary screen, cell-based, HeLa, luciferase luminescence | HeLa PEG-Prom luciferase reporter, overnight | inhibition, % at 20 µM | 360,000 compounds, 1.7% hits;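 active = inhibition of at least 50% at 20 µM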
CF NFkB inh – inhibitors of PAF-induced NF-kB signaling, primary screen, cell-based, GFP fluorescence, uHTS; KKLEB NF-kB-GFP reporter, GFP fluorescence overnight; inhibition, % at 5 µM; 360,000 compounds, 0.86% hits; AID 588850, 2011;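 active = at least 50% inhibition at 5 µM, scaled per plate between neutral and stimulator controls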;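 note: PAF is a Pseudomonas aeruginosa culture filtrate used as stimulus; plate controls were PAF-stimulated DMSO wells for no effect and unstimulated DMSO wells for full effect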
TWEAK-Fn14 inh – inhibitors of TWEAK-Fn14 signaling, primary screen, luciferase reporter cells, uHTS; TWEAK-stimulated Fn14 reporter cells, luciferase luminescence, 8 h; inhibition, % at 10 µM; 360,000 compounds, 2% hits; AID 1159606, 2016; in the data active = inhibition above about 50%
Active calls of the source: *; x = not tested or not shown. Only some compounds are listed: those with a hit (about 4% of all), similar ones and a draw of the others.

SMILES	KKLEB tox	HIF-2a inh	TROY NFkB inh	Peg3 promoter	CF NFkB inh	TWEAK-Fn14 inh
CCn1c(SCC(=O)NC2CC2)nnc1-c1ccc(F)cc1	-9	19	1	8	19	13
C#CCOCCOCCOCCNc1nc(N2CCN(C(=O)CCCCCCCCCCNC(=O)[C@H]([C@@H](C)CC)n3cc(CCCCCN)nn3)CC2)nc(N2CCN(C(=O)CCCCCCCCCCNC(=O)[C@@H]([C@H](C)O)n3cc(C)nn3)CC2)n1	-29	0	67*	98*	27	50
OCc1cccc(Nc2ncnc3sc4c(c23)CCCCC4)c1	-20	2	1	6	20	-5
O=C1C=C(OCCF)CC(c2cccc([N+](=O)[O-])c2)O1 (configuration not stated)	x	2	x	x	x	x
CC1=CC2=NC(=O)/C(=C\c3ccc(-c4cccc(Cl)c4)o3)C(=N)N2O1	-10	12	16	57*	4	4
C#CCOCCOCCOCCNc1nc(N2CCN(C(=O)[C@H](CCCCN)n3cc([C@@H](N)[C@H](C)CC)nn3)CC2)nc(N2CCN(C(=O)[C@H](CCC(=O)O)n3cc([C@@H](N)CCSC)nn3)CC2)n1	-4	3	-6	-12	22	0
COc1cc2c(cc1NC(=O)C(C)Sc1ccc(NC(C)=O)cc1)oc1ccccc12 (configuration not stated)	-17	-92	8	15	10	66*
COc1ccc(-c2csc(NC(=O)C3CC(=O)N(c4ccc5c(c4)OCCO5)C3)n2)cc1 (configuration not stated)	16	10	55*	10	-28	85*
C#CCOCCOCCOCCNc1nc(N2CCN(C(=O)CCCCCCCCCCNC(=O)[C@H](CCCCN)n3cc(CCO)nn3)CC2)nc(N2CCN(C(=O)CCCCCCCCCCNC(=O)[C@H](CCCN=C(N)N)n3cc(C[C@@H](C)CC)nn3)CC2)n1	9	20	8	13	-12	-8
COc1ccc(S(=O)(=O)c2c(O)cc(C)c(NS(=O)(=O)c3ccccc3)c2C)cc1	6	20	3	23	3	10
COC(=O)c1ccccc1C(=O)c1c(C)cc(C)cc1C	x	-42	-12	x	x	-6
O=C1CC(NC23CC4CC(CC(C4)C2)C3)C(=O)N1c1ccc2c(c1)OCO2 (configuration not stated)	-7	-29	56*	-28	5	33
CCCOc1ccc2c(c1)C(=NN=C(N)N)c1cc(OCCC)ccc1-2	-13	-12	-11	90*	-2	8
Cc1ccc(-c2cc(-c3ccccc3)no2)c(O)c1	-35	-68	53*	-101	-6	76*
CN(C)CCCN(C(=O)c1ccco1)c1nc2ccc(Cl)cc2s1	-10	-55	-53	-61	9	-26
O=C(N/N=C/c1cccc(Br)c1)C1CC(=O)N(c2ccccc2)C1 (configuration not stated)	-4	6	-14	-10	-10	6
O=C(CCN1C(=O)/C(=C/c2ccccc2Cl)SC1=S)NNC(=O)c1cccnc1	-10	-10	11	0	7	-1
COCCNc1nc(NCc2cccc(OC)c2)c2sc(-c3ccccc3)cc2n1	-7	-43	-54	57*	1	-10
N#Cc1c2ccc(O)cc2n2ccccc12	10	18	6	-64	71*	56*
Cc1ccc(NC(=O)COC(=O)c2ccco2)cc1S(=O)(=O)N1CCOCC1	0	8	2	5	-26	8
CC(=O)c1cccc(NC(=S)Nc2cccc3ccccc23)c1	-2	-146	57*	-98	-3	37
CCOc1ccc(-n2c(C)c(C(=O)OC)c3cc(O)ccc32)cc1	0	18	35	15	24	29
CC1CCCCN1C(=O)c1ccc(Br)o1 (configuration not stated)	11	4	12	5	14	-5
Cn1c2ccccc2c(=O)c2ccc(C#CC3(O)CCCCC3)cc21	-42	3	91*	70*	48	97*
CCOc1ccc2[nH]c3c(N4CCN(c5ccccn5)CC4)ncnc3c2c1	0	1	19	47	-20	19
Cc1cccc2sc(N(CCCN(C)C)C(=O)CCc3ccccc3)nc12	-15	10	-23	104*	22	-20
COc1cccc(Nc2nc(N)c([N+](=O)[O-])c(NCc3ccccc3)n2)c1	-17	-80	-5	4	10	51*
CCc1ccc(-c2cc(C(=O)N/N=C/c3c[nH]c4ccccc34)[nH]n2)cc1	-23	-122	34	-132	18	59*
COC(=O)/C=c1\sc2ncnn2c1=O	4	7	x	12	8	74*
